# KB-3-1 cytotox: KB-3-1 parental cell cytotoxicity; KB-3-1 viability, CellTiter-Glo ATP luminescence, 72 h; Potency, µM (doses to about 46.1 µM), actives largely listed as cytotoxic; 400,000 tested, 1.4% active; further: on the % scale 0 is the no-effect control and ±100 the full control effect; nearly all actives have a fitted effect of over 60% in size
#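 Cells are dispensed, compounds pinned in, plates held at 37 °C for 72 h, then CellTiter-Glo is added and luminescence read after 10 minutes. Cell line: parental KB-3-1 in phenol-red-free DMEM, 10% FBS.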
# S2 tox: viability counter-screen for ATXN expression inhibitors | S2 cells (HEK-293 line with an ATXN2-luciferase reporter) viability, CellTiter-Fluor protease fluorescence, 24 h | Potency, µM (doses to about 56.7 µM), most hits filed as cytotoxic | 400,000 tested, 0.49% active | AID 651635; further: nearly all actives have a fitted effect of over 40% in size
# KB-V1 MDR tox: kills drug-selected multidrug resistant KB-V1 cells. KB-V1 MDR cells viability, CellTiter-Glo, 72 h. Potency, µM (titrated, usually from 46.1 µM), most hits filed as cytotoxic. 400,000 tested, 3.4% active; further: on the % scale 0 is the no-effect control and ±100 the full control effect; nearly all actives have a fitted effect of over 60% in size
#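 Potencies derive from concentration-effect curves fitted to normalized luminescence (CellTiter-Glo) of KB-V1 cells treated for 72 h at 37 degrees C in phenol-red-free DMEM containing 10% FBS.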
# HepG2 viability: counter-screen for TGF-b inhibitors: cytotoxicity in HepG2 cells. HepG2 CAGA-GFP viability, ATP luminescence, 18 h. Potency, µM (series often up to 46.1 µM), for inactives: at the highest dose activity change, negative = cytotoxicity, usual class: cytotoxic. 410,000 tested, 0.76% active. AID 588856
#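 HepG2 CAGA-GFP cells (1000/well, DMEM with 1% FBS) received compound, then TGF-beta at 500 pg/mL final, and were incubated 18 hours at 37 degrees C. Viability was read by CellTiter-Glo luminescence. Media-only wells were set as complete cell-killing and DMSO as no toxicity.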
# TGFb SMAD3 inh: TGF-b pathway inhibition; HepG2 CAGA-GFP TGF-b/SMAD3 reporter, GFP fluorescence, 18 h; TGF-beta stimulated, 500 pg/mL final; Potency, µM (doses to about 46.1 µM), for the others: at the highest dose activity, negative = inhibition, actives largely listed as inhibitors; 410,000 tested, 1.2% active; further: on the % scale 0 is the no-effect control and ±100 the full control effect; nearly all actives have a fitted effect of over 65% in size
#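 Using HEPG2 CAGA-GFP reporter cells at 1000 cells/well, we pinned test compounds, stimulated with recombinant TGF-beta (500 pg/mL final) and measured total well GFP after 18 h.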
# ATXN2 expr inh: inhibitors of ATXN2 expression; HEK-293 ATXN2-luciferase reporter, luminescence, 24 h; Potency, µM (titrated, usually from 57 µM), inactives show at the highest dose activity change, negative = inhibition, most hits filed as inhibitors; 360,000 tested, 0.72% active; AID 1745845; further: on the % scale 0 is the no-effect control and ±100 the full control effect; nearly all actives have a fitted effect of over 55% in size
#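 qHTS (up to 57 uM final) was run with 24 h compound exposure of reporter cells at 37 °C. Each well was multiplexed: SteadyGlo luminescence measured ATXN2-luciferase expression after a fluorogenic Gly-Phe-AFC viability readout (25 uM final).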
# Numbers without * were called inactive; i = inactive; ? = inconclusive; / = no result given; [ ] = dose if it differs, or a comment. This is a sample that favours compounds with a hit; in the whole collection about 5.9% have one here. The call rests on the fitted dose curve; in most records, active means well fitted curve in the direction sought with a large enough effect; inconclusive means small, poorly fitted or top-dose-only effect, or another doubt; inactive means no such curve, though single readings can be large; an effect the other way counts as inactive or inconclusive. Potency means the concentration at half of the fitted maximal effect.
SMILES,KB-3-1 cytotox,S2 tox,KB-V1 MDR tox,HepG2 viability,TGFb SMAD3 inh,ATXN2 expr inh
Nc1nc(NCc2cccc(Cl)c2)c2[nH]cnc2n1,i,/,i,-29.3%,-20.4%,/
O=C(CN1Cc2ccccc2OC(c2ccsc2)C1)NCc1ccc2c(c1)OCO2 (stereo not given),/,i,/,/,/,/
NC(=O)C1CCN(S(=O)(=O)c2ccc(N3CCCCS3(=O)=O)cc2)CC1,/,/,/,8.4%,14.3%,/
Cc1nnc(NC(=O)c2nc(SC(C)C)ncc2Cl)s1,i,i,i,-56.3%,1.6%,-3.6%
COc1cc(N2CCCC2)c(OC)cc1/C=C(/C#N)c1cccc(F)c1,?,i,16.4µM*,-11.5%,38.2%,8.2%
COC(=O)c1cc(C)nc2c1c(=O)nc(SCc1ccccc1F)n2C1CC1,i,/,i,-6.6%,-0.6%,/
CCN(CC)c1ccc(NC(=O)Cn2cc3c(n2)CCCC3)c(C)c1,i,i,i,-0.7%,2.2%,-19.4%
COc1ccc(-c2[nH]ncc2CN(C)CCN2CCOCC2)cc1F,i,?,i,-3.0%,8.4%,-30.9%
Cc1ccnc2c(Cl)cccc12,i,/,i,-24.9%,?,/
COc1cccc(Nc2c(C(N)=O)cnc3c(C)cc(S(=O)(=O)c4cccc(C(=O)N(C)C)c4)cc23)c1,/,/,/,/,/,-13.9%[25.6 µM]
CC(=O)Nc1ccc(C=CC=Cc2cccc([N+](=O)[O-])c2)cc1,i,?,20.6µM*,4.5%,?,28.0%
Cc1ccc([C@H]2C[C@@H](n3cc(-c4ccc(F)cc4)nn3)[C@H](O)CN2C(=O)C2CCCCC2)cc1,?,?,9.2µM*,-9.7%,1.3%,-2.3%
COc1ccc(/C=C/c2cnc3ccccc3n2)cc1OC,i,/,i,-35.3%,-4.2%,/
Cc1cc(C)c(S(=O)(=O)N2CCC(N3CCN(Cc4ccc(F)cc4)C(=O)C3=O)CC2)c(C)c1,i,i,i,5.8%,-0.7%,4.1%
Oc1ccc(-c2csc(-c3cccnc3)n2)cc1O,?,i,?,-32.6%,-20.0%,-20.0%
Cc1nn(-c2ccc(F)cc2)c(-n2cccc2)c1C(=O)N1CCN(c2ccccc2F)CC1,?,i,10.3µM*,-1.2%,2.5%,-12.5%
Cc1nnsc1-c1onc(C)c1C(=O)Nc1cc(Cl)cc(Cl)c1,i,?,16.4µM*,-60.5%,15.8µM*,/
C=CC[C@@H](CC(=O)N(CCO)Cc1ccccc1)C(=O)N[C@H](COC(=O)[C@@H](CC=C)CC(=O)OC(C)(C)C)C(C)(C)C,i,28.2µM*,i,-15.3%,-29.7%,?
CCCn1c(NC(=O)C2CCN(S(=O)(=O)c3cccs3)CC2)nc2ccccc21,23.1µM*,i,?,-14.8%,?,-35.9%
Cc1cccc(NC(=S)N2CCN(Cc3ccccc3)CC2)c1C,i,?,i,-2.4%,-1.3%,-14.2%
O=C(NCc1ccccc1)[C@]1(C(F)(F)F)C[C@H](CCCO)CCCO1,/,/,/,-20.7%,-7.0%,/
Cc1ccc(NS(=O)(=O)c2ccc(-c3cnc(C4CC4)o3)cc2)cc1N(C)C,i,i,i,-31.7%,10µM*,?
COC(=O)c1ccc2nc(C3CCCCC3)c(Cc3ccccc3C(F)(F)F)n2c1,i,?,?,-104.8%,22.4µM*,?
CCC(Oc1ccccc1)C(=O)N(Cc1ccccc1)c1ccccn1 (stereo not given),?,i,16.4µM*,-5.3%,-1.5%,-6.3%
OCCNCCCOc1ccc(Cl)cc1Br,i,i,i,-61.5%,12.0%,-15.0%
SMILES,KB-3-1 cytotox,S2 tox,KB-V1 MDR tox,HepG2 viability,TGFb SMAD3 inh,ATXN2 expr inh
Cc1nc(NCc2ccc3c(c2)OCO3)c2oc3ccccc3c2n1,i,i,i,-30.1%,?,-26.6%
CCCCCc1c(-c2ccc(Cl)cc2)ncn1CCc1ccccc1OC,?,/,11.6µM*,/,/,0.0%
O=C(O)c1ccc(Cl)cc1Nc1nc2cc(Cl)ccc2o1,16.4µM*,i,16.4µM*,3.4%,?,7.1%
COc1ccc(NC(=O)C(c2ccccc2F)n2c(=O)c(-c3cc4ccccc4[nH]3)nc3ccccc32)cc1 (stereo not given),i,/,i,/,/,/
CCN(CC)C(=S)Nc1ccc(Cl)c(Cl)c1,?,i,23.1µM*,7.9%,10.1%,3.2%
Nc1ncnc2c1c(-c1cnc3[nH]ccc3c1)nn2C1CCCC1,/,/,/,/,/,19.3µM*
C=CCNC(=O)/C(=C\c1ccc2c(c1)OCO2)NC(=O)c1ccc(Br)cc1,i,i,23.1µM*,-5.9%,-14.6%,6.0%
CCN1CCN(c2nn3c(=O)c4ccccc4nc3c3ccccc23)CC1,?,i,?,4.6%,16.4%,-22.6%
COc1ccc2oc(C(=O)NCCc3ccccc3)c(C)c2c1,i,i,i,-9.0%,-1.2%,4.47µM*
O=C(C1CCCCC1)N1C[C@@H](O)[C@H](n2cc(-c3ccc(F)cc3)nn2)C[C@@H]1c1ccccc1,18.4µM*,?,i,-28.9%,-14.0%,-11.1%
Cc1ccc(-c2nc(N3CCN(c4ccccc4Cl)CC3)c3ccccc3n2)cc1,i,i,i,0.8%,-1.5%,0.5%
CCOC(=O)c1c(CSc2nc(C)cc(C)c2C#N)n(C)c2cc(Br)c(OC(C)=O)cc12,?,i,?,14.2%,10.2%,?
CCOC(=O)C1C(=O)CC(O)(c2ccccc2)CC1c1ccccc1 (stereo not given),i,i,23.1µM*,-17.7%,-32.0%,-14.9%
Cc1cccc(NCc2nc3ccccc3n2Cc2ccccc2)c1,i,i,?,-36.2%,-46.4%,10.8%
CCOC(=O)c1sc2ccc(S(=O)(=O)N3CCCCC3)cc2c1N,23.1µM*,?,?,-9.7%,10.0%,?
COCCOC(=O)C1=C(C)Nc2nc(C)nn2C1c1ccc(F)cc1 (stereo not given),i,i,i,-2.1%,-13.5%,-0.7%
CCc1nn(CC(=O)NCCc2ccc(OC)cc2OC)c(=O)c2cc3c(OC)cccc3n12,i,i,i,-5.3%,-14.2%,2.5%
CCOC(=O)c1ccc(NC(=O)CC2C(=O)N(c3ccc(F)cc3)C(=O)N2Cc2ccc3c(c2)OCO3)cc1 (stereo not given),?,?,?,-17.7%,-4.2%,-28.5%

# From PubChem
